Source: PubChem BioAssay (NCATS)
Several values for one entry are separate records, joined by “and”; a condition that tells them apart may be missing. Equal values may be shown once. Records with an inconclusive call do not appear. Activity calls are given as the source filed them. Unless noted, the call rests on the fitted dose curve; in most records, active means well fitted curve in the direction sought with a large enough effect; inconclusive means small, poorly fitted or top-dose-only effect, or another doubt; inactive means no such curve, though single readings can be large; an effect the other way counts as inactive or inconclusive.

Tests used:
OV90 = assay: Primary qHTS to identify gynecologic anti-cancer compounds using libraries of approved drugs and bioactive compounds (AID 1345084); settings: Gynecologic cancer cell panel viability, ATPlite luminescence, 48 h; series mostly up to 57.5 µM; further: on the % scale 0 is the no-effect control and ±100 the full control effect; nearly all actives have a fitted effect of over 55% in size
Summary of the method: (§1)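 Luminescence from the ATPlite ATP-monitoring reagent indicates viable cell number; lower signal means cytotoxicity. Cells received compound 16 h after seeding and were exposed for 48 h across five concentrations.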

PA-1 = assay: as above; settings: Gynecologic cancer cell panel viability, ATPlite luminescence, 48 h; series mostly up to 57.5 µM
Summary of the method: as §1

SKOV3 = assay: as above; settings: Gynecologic cancer cell panel viability, ATPlite luminescence, 48 h; series mostly up to 57.5 µM
Summary of the method: as §1

Tov-21-G = assay: as above; settings: Gynecologic cancer cell panel viability, ATPlite luminescence, 48 h; series mostly up to 57.5 µM
Summary of the method: as §1

Tov112D = assay: as above; settings: Gynecologic cancer cell panel viability, ATPlite luminescence, 48 h; series mostly up to 57.5 µM
Summary of the method: as §1

[1] = Drug repurposing screens with cells derived from glioblastoma tumor samples (AID 1345199); settings: GBM patient neurospheres viability, ATP luminescence, 48 h; further: nearly all actives have a fitted effect of over 40% in size; further: potency means the concentration at half of the fitted maximal effect; on activity, negative = cell killing: on the % scale 0 is the no-effect control and ±100 the full control effect
Summary of the method: (§2)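 Primary testing used CD133+ neurospheres from four GBM patients, seven concentrations, 48 h exposure and ATP-based viability; confirmation added three slower-growing patient lines.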

astro = assay: as above; settings: viability, ATP luminescence, 48 h; series mostly up to 45.9 µM
Summary of the method: as §2

[2] = target: Nuclear receptor subfamily 1 group I member 2 (Rattus norvegicus) (UniProt Q9R1A7); assay: qHTS assay for small molecule activators of the rat pregnane X receptor (rPXR) signaling pathway (AID 651751; call rule not given here; further: 0% is about no effect); settings: rPXR reporter cells, luciferase (One-Glo), 24 h
Chain of Nuclear receptor subfamily 1 group I member 2 (Rattus norvegicus) (Q9R1A7 whole entry, looked up): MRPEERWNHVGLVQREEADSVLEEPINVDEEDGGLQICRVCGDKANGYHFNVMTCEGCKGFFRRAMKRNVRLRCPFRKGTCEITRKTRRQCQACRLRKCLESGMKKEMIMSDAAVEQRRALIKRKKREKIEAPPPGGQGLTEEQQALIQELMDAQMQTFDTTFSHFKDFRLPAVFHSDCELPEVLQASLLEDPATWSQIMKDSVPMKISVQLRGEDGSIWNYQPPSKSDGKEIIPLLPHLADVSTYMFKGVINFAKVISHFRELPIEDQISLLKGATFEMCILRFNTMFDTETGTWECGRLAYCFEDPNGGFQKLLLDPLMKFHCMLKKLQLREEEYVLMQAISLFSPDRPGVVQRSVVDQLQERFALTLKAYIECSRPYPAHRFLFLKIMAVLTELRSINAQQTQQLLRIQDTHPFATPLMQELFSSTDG

[3] = qHTS assay for small molecule activators of the human pregnane X receptor (PXR) signaling pathway (AID 720659; call rule not given here; further: 0% is about no effect)
[4] = at 45.9 µM (top of the series), tumour line B
[5] = at 45.9 µM (top of the series), tumour line D
[6] = at 46.1 µM (top of the series), tumour line C
[7] = at 46 µM (top of the series), tumour line A
[8] = at 91.6 µM (top of the series), tumour line A
[9] = at 91.6 µM (top of the series), tumour line B
[10] = at 91.6 µM (top of the series), tumour line D
[11] = at 99.2 µM (top of the series), tumour line C

CC(C)(C)C(O)/C=C/c1ccc2c(c1)OCO2 (stereo unspecified)
inactive: Potency (OV90) | Potency (PA-1) | Potency (SKOV3) | Potency (Tov-21-G) | Potency (Tov112D) | activity, negative = cell killing [1, 4] -14.2% | activity, negative = cell killing [1, 5] -29.5% | activity, negative = cell killing [1, 6] 10.3% | Potency (astro)
active: Potency ([1]; tumour line A) 15.8 µM

O=C(Oc1ccccc1)c1ccccc1O
inactive: Potency (OV90) | Potency (PA-1) | Potency (SKOV3) | Potency (Tov-21-G) | Potency (Tov112D) | activity, negative = cell killing [1, 4] -4.53% | activity, negative = cell killing [1, 5] 13.5% | activity, negative = cell killing [1, 7] -25.7% | activity, negative = cell killing [1, 6] -8.91% | Potency (astro) | max response [2] 9.53% and -0.74% | outcome [3]

CCOC(=O)OCC/C(SC(=O)OCC)=C(\C)N(C=O)Cc1cnc(C)nc1N
inactive: Potency (OV90) | Potency (PA-1) | Potency (SKOV3) | Potency (Tov-21-G) | Potency (Tov112D) | activity, negative = cell killing [1, 4] -4.41% | activity, negative = cell killing [1, 5] -10.3% | activity, negative = cell killing [1, 7] -26% | activity, negative = cell killing [1, 6] -10.1% | Potency (astro)

CC(=O)OCC(=O)[C@@]1(O)CCC2C3CCC4=CC(=O)CC[C@]4(C)C3[C@@H](O)C[C@@]21C (stereo partly specified)
inactive: Potency (OV90) | Potency (PA-1) | Potency (SKOV3) | Potency (Tov-21-G) | Potency (Tov112D) | activity, negative = cell killing [1, 4] -6.98% | activity, negative = cell killing [1, 5] -11.4% | activity, negative = cell killing [1, 7] -11.4% | activity, negative = cell killing [1, 6] 20.9% | Potency (astro)

CN1C(=O)CC(C)(c2ccccc2)C1=O (stereo unspecified)
inactive: Potency (OV90) | Potency (PA-1) | Potency (SKOV3) | Potency (Tov-21-G) | Potency (Tov112D) | activity, negative = cell killing [1, 4] -1.54% | activity, negative = cell killing [1, 5] 0.352% | activity, negative = cell killing [1, 7] -33.9% | activity, negative = cell killing [1, 6] -2.82% | Potency (astro)

CC(=O)Nc1c(I)c(NC(C)=O)c(I)c(C(=O)O)c1I
inactive: Potency (OV90) | Potency (PA-1) | Potency (SKOV3) | Potency (Tov-21-G) | Potency (Tov112D) | activity, negative = cell killing [1, 4] -4.92% | activity, negative = cell killing [1, 5] -9.58% | activity, negative = cell killing [1, 7] -18.7% | activity, negative = cell killing [1, 6] -9.62% | Potency (astro)

O=C(Oc1ccccc1)c1cccc(C(=O)Oc2ccccc2)c1
inactive: Potency (OV90) | Potency (PA-1) | Potency (SKOV3) | Potency (Tov-21-G) | Potency (Tov112D) | activity, negative = cell killing [1, 8] -20.2% | activity, negative = cell killing [1, 9] -23.3% | activity, negative = cell killing [1, 10] -9.21% | activity, negative = cell killing [1, 11] 1.54% | Potency (astro)

CCOc1ccc(NS(=O)(=O)c2ccc(N)cc2)nn1
inactive: Potency (OV90) | Potency (PA-1) | Potency (SKOV3) | Potency (Tov-21-G) | Potency (Tov112D) | activity, negative = cell killing [1, 4] -20.8% | activity, negative = cell killing [1, 5] 5.52% | activity, negative = cell killing [1, 7] -27.9% | activity, negative = cell killing [1, 6] 9.99% | Potency (astro)

CO[C@@]1(NC(=O)CSC[C@@H](N)C(=O)O)C(=O)N2C(C(=O)O)=C(CSc3nnnn3C)CS[C@@H]21
inactive: Potency (OV90) | Potency (PA-1) | Potency (SKOV3) | Potency (Tov-21-G) | Potency (Tov112D) | activity, negative = cell killing [1, 4] -3.3% | activity, negative = cell killing [1, 5] -19.7% | activity, negative = cell killing [1, 7] -20.1% | activity, negative = cell killing [1, 6] -4.96% | Potency (astro)

Brc1ccccc1-c1ccccc1
inactive: Potency (OV90) | Potency (PA-1) | Potency (SKOV3) | Potency (Tov-21-G) | Potency (Tov112D) | activity, negative = cell killing [1, 8] -21.1% | activity, negative = cell killing [1, 9] -9.1% | activity, negative = cell killing [1, 10] -21.1% | activity, negative = cell killing [1, 11] 6.63% | Potency (astro) | max response [2] 13.4% | outcome [3]

CC(C)(C)C(=O)OCOC(=O)C1N2C(=O)CC2S(=O)(=O)C1(C)C (stereo unspecified)
inactive: Potency (OV90) | Potency (PA-1) | Potency (SKOV3) | Potency (Tov-21-G) | Potency (Tov112D) | activity, negative = cell killing [1, 4] -8.27% | activity, negative = cell killing [1, 5] -8.54% | activity, negative = cell killing [1, 7] -19.2% | activity, negative = cell killing [1, 6] -11.5% | Potency (astro)

CC1CN(c2cc3c(cc2F)c(=O)c(C(=O)O)cn3-c2ccc(F)cc2F)CCN1 (stereo unspecified)
inactive: activity change, negative = cytotoxicity (OV90) 18.6% [at 6.55 µM] | activity change, negative = cytotoxicity (PA-1) 6.96% [at 6.55 µM] | activity change, negative = cytotoxicity (SKOV3) -2.15% [at 6.55 µM] | activity change, negative = cytotoxicity (Tov-21-G) -0.759% [at 6.55 µM] | activity change, negative = cytotoxicity (Tov112D) -5.84% [at 6.55 µM] | activity, negative = cell killing [1, 4] -0.773% | activity, negative = cell killing [1, 5] -11% | activity, negative = cell killing [1, 7] -6.24% | activity, negative = cell killing [1, 6] -10.7% | Potency (astro)

CCOC(=O)NNc1nncc2ccccc12
inactive: Potency (OV90) | Potency (PA-1) | Potency (SKOV3) | Potency (Tov-21-G) | Potency (Tov112D) | activity, negative = cell killing [1, 4] -5.14% | activity, negative = cell killing [1, 5] -7.16% | activity, negative = cell killing [1, 6] -13.4% | Potency (astro)

CCCCCC[C@@H](CCC)C(=O)O
inactive: Potency (OV90) | Potency (PA-1) | Potency (SKOV3) | Potency (Tov-21-G) | Potency (Tov112D) | activity, negative = cell killing [1, 4] -11.8% | activity, negative = cell killing [1, 5] -7.11% | activity, negative = cell killing [1, 6] -6.46% | Potency (astro)

CO/N=C(/C(=O)N[C@@H]1C(=O)N2C(C(=O)O)=C(Cn3nnc(C)n3)CS[C@H]12)c1csc(N)n1
inactive: Potency (OV90) | Potency (PA-1) | Potency (SKOV3) | Potency (Tov-21-G) | Potency (Tov112D) | activity, negative = cell killing [1, 4] -1.74% | activity, negative = cell killing [1, 5] 2.54% | activity, negative = cell killing [1, 7] -14.3% | activity, negative = cell killing [1, 6] 9.89% | Potency (astro)

O=C(O)/C=C(\CC(=O)O)C(=O)O
inactive: Potency (OV90) | Potency (PA-1) | Potency (SKOV3) | Potency (Tov-21-G) | Potency (Tov112D) | activity, negative = cell killing [1, 4] -11.5% | activity, negative = cell killing [1, 5] -18% | Potency (astro)
active: Potency ([1]; tumour line A) 20 µM

CO/N=C(/C(=O)N[C@@H]1C(=O)N2C(C(=O)OCOC(=O)C(C)(C)C)=C(C)CS[C@H]12)c1csc(N)n1
inactive: Potency (OV90) | Potency (PA-1) | Potency (SKOV3) | Potency (Tov-21-G) | Potency (Tov112D) | activity, negative = cell killing [1, 4] -3% | activity, negative = cell killing [1, 5] 4.02% | activity, negative = cell killing [1, 7] -24.5% | activity, negative = cell killing [1, 6] 0.657% | Potency (astro)
